# Source: PubChem BioAssay (EPA / NIEHS)
# Inconclusive results are not listed. The source holds several records for some structures; these can differ, active in one and inactive in another. Calls of active or inactive are those of the source. The calls were made as follows, unless noted: active = hit-call score of the fitted dose curve at least 0.9, where 1 is the maximum; inactive = score below 0.9.
# Tests used:
# [1] = molecular target: Glucocorticoid receptor (Homo sapiens) (UniProt P04150); test: ATG_GR_TRANS: Attagene TRANS-FACTORIAL HepG2 Assay for human Glucocorticoid Receptor (GR) (AID 2282978; active = hit-call score of the fitted dose curve at least 0.9, where 1 is the maximum;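 also: activators score as hits since higher reporter transcript over DMSO is fitted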); settings: HepG2 Attagene TRANS GR reporter, mRNA transcription
# Summary of the method: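 Transiently transfected HepG2 cells express chimeric NR-GAL4 proteins acting on GAL4-UAS reporter units. Compounds are applied for 24 h. mRNA induction over DMSO is measured by capillary electrophoresis.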
# [2] = molecular target: Bile acid receptor (Homo sapiens) (UniProt Q96RI1); test: ATG_FXR_TRANS: Attagene TRANS-FACTORIAL HepG2 Assay for Farnesoid X Receptor (FXR) (AID 2282979; active = hit-call score of the fitted dose curve at least 0.9, where 1 is the maximum;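 also: hits raise reporter mRNA above DMSO so AC50 marks FXR activation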); settings: HepG2 Attagene TRANS FXR-GAL4 reporter transcription
# Summary of the method: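 After 24 h chemical treatment of transfected HepG2 cells, GAL4-UAS reporter transcripts driven by an exogenous FXR-GAL4 fusion were measured by RT-PCR and capillary electrophoresis. Increases over DMSO were fitted.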
# [3] = molecular target: Oxysterols receptor LXR-alpha (Homo sapiens) (UniProt Q13133); test: ATG_LXRa_TRANS: Attagene TRANS-FACTORIAL HepG2 Assay for human Liver X Receptor alpha (LXRa) (AID 2282980; active = hit-call score of the fitted dose curve at least 0.9, where 1 is the maximum); settings: HepG2 Attagene TRANS reporter, LXRa transactivation
# Summary of the method: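 In this multiplexed TRANS system, compounds act on HepG2 cells carrying GAL4-UAS reporter units and a receptor-GAL4 fusion for 24 h. Induced reporter RNA is amplified, fluorescently labelled and sized by capillary electrophoresis, with DMSO as baseline.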
# [4] = ATG_M_32_TRANS: Attagene TRANS-FACTORIAL HepG2 Assay for M32 Transcription Factor (Internal Marker) (AID 2282984; active = hit-call score of the fitted dose curve at least 0.9, where 1 is the maximum;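 also: transcript level of a background control reporter unit measured by RT-PCR and capillary electrophoresis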); settings: HepG2 Attagene TRANS M32 internal marker reporter
# Summary of the method: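 HepG2 cells transiently transfected with GAL4-UAS reporter units, dosed for 24 hours. Reporter mRNA quantified by RT-PCR, 6-FAM labelling, HpaI digestion and capillary electrophoresis; internal-marker signal fitted upward relative to DMSO.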
# [5] = molecular target: Nuclear receptor subfamily 4 group A member 2 (Homo sapiens) (UniProt P43354); test: ATG_NURR1_TRANS: Attagene TRANS-FACTORIAL HepG2 Assay for human Nuclear Receptor Related Protein 1 (NURR1) (AID 2282985; active = hit-call score of the fitted dose curve at least 0.9, where 1 is the maximum); settings: HepG2 Attagene TRANS reporter, mRNA readout
# Summary of the method: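 HepG2 cells transiently transfected with NURR1-Gal4 chimera and GAL4-UAS reporter units; after 24 hr compound exposure, reporter mRNA quantified by RT-PCR and capillary electrophoresis; gain of signal fitted against DMSO.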
# [6] = molecular target: Nuclear respiratory factor 1 (Homo sapiens) (UniProt Q16656); test: ATG_NRF1_CIS: Attagene CIS-FACTORIAL HepG2 Assay for human Nuclear Respiratory Factor 1 (NRF1) Orphan Gene (AID 2282987); settings: HepG2 NRF1 cis-element reporter, Attagene multiplex; actives raise or lower the signal
# Summary of the method: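 Reporter mRNA induction or loss in HepG2 cells after 24 h dosing; cis-regulated reporter constructs report endogenous transcription-factor activity. Quantified by RT-PCR/capillary electrophoresis fluorescence, DMSO-referenced.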
# [7] = ATG_NFI_CIS: Attagene CIS-FACTORIAL HepG2 Assay for human Nuclear Factor I (NFI) (AID 2282989); settings: HepG2 cis-regulatory reporter, NFI response element transcription; actives raise or lower the signal
# Summary of the method: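 Multiplexed cis-reporter system in human HepG2 cells reports native TF activity as reporter mRNA induction 24 h post-dose. Fragments labelled with 6-FAM, HpaI-digested and resolved by capillary electrophoresis; activity fitted both directions versus DMSO.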
# [8] = molecular target: Myc proto-oncogene protein (Homo sapiens) (UniProt P01106); test: ATG_Myc_CIS: Attagene CIS-FACTORIAL HepG2 Assay for human Myelocytomatosis (Myc) Proto-Oncogene Transcription Factor (AID 2282990); settings: HepG2, Attagene cis-reporter transcription factor activity; actives raise or lower the signal
# Summary of the method: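 Fluorescence intensity of reporter-specific cDNA fragments, separated by capillary electrophoresis, gives the signal. Transfected HepG2 cells carrying cis-promoter reporter constructs are incubated with compound for 24 h; DMSO serves as baseline.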
# [9] = ATG_NF_kB_CIS: Attagene CIS-FACTORIAL HepG2 Assay for human Nuclear Factor Kappa B (NF-kB) (AID 2282991); settings: HepG2 Attagene cis-factorial NF-kB reporter mRNA; actives raise or lower the signal
# Summary of the method: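 DMSO served as negative control and baseline for bidirectional curve fitting. Transiently transfected HepG2 cells were dosed for 24 h, then reporter transcripts were measured by RT-PCR with capillary electrophoresis detection.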
# [10] = ATG_NRF2_ARE_CIS: Attagene CIS-FACTORIAL HepG2 Assay for human Nuclear Factor Erythroid 2 Related Factor 2 (NFR2) response to Antioxidant Response Elements (ARE) (AID 2282992); settings: HepG2 Attagene ARE/NRF2 reporter, transcription factor activity; actives raise or lower the signal;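 as to AC50: reporter mRNA level measured by RT-PCR and capillary electrophoresis fluorescence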
# Summary of the method: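 Transient MRTU transfection of HepG2; 24 h compound exposure; TriZol RNA, RT with oligo(dT), PCR, 6-FAM primer extension, HpaI cut, CE. Bidirectional fit vs DMSO.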
# [11] = ATG_Oct_MLP_CIS: Attagene CIS-FACTORIAL HepG2 Assay for human Octamer-Binding Transcription Factor (Oct) (AID 2282993); settings: HepG2 Attagene cis-factorial Oct reporter, mRNA; actives raise or lower the signal
# Summary of the method: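 After 24 h compound exposure, transfected HepG2 cells were lysed for total RNA; reporter-specific cDNA was PCR-amplified, fluorescently labelled and sized by capillary electrophoresis. Bidirectional curve fitting used DMSO as baseline.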
# [12] = molecular target: Cellular tumor antigen p53 (Homo sapiens) (UniProt P04637); test: ATG_p53_CIS: Attagene CIS-FACTORIAL HepG2 Assay for human p53 Transcription Factor (AID 2282994); settings: HepG2 p53 cis-element reporter, Attagene mRNA; actives raise or lower the signal
# Summary of the method: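 HepG2, transient MRTU transfection (cis promoter elements, endogenous TFs); 24 h dosing; RNA isolation, RT-PCR, 6-FAM primer extension, HpaI digest, CE fluorescence; bidirectional fit vs DMSO.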
# [13] = BSK_3C_TissueFactor: BioMAP Diversity Plus: 3C Assay for Tissue Factor Biomarker Activity (AID 2282997); settings: BioMAP 3C HUVEC, tissue factor biomarker readout; actives raise or lower the signal
# Summary of the method: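 Endothelial monolayers (human umbilical vein, primary) are dosed, incubated 24 h, and assayed for Tissue Factor by ELISA; DMSO serves as negative control for bidirectional fitting.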
# [14] = BSK_3C_uPAR: BioMAP Diversity Plus: 3C Assay for Urokinase-type plasminogen activator receptor (uPAR) Biomarker Activity (AID 2282998); settings: BioMAP 3C HUVEC, uPAR biomarker ELISA; actives raise or lower the signal
# Summary of the method: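 Values derive from bidirectional curve fitting relative to DMSO, which served as baseline of activity. uPAR was measured by ELISA in human umbilical vein endothelial primary cultures 24 h after compound addition.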
# [15] = BSK_3C_VCAM1: BioMAP Diversity Plus: 3C Assay for Vascular cell adhesion molecule 1 (VCAM1) Biomarker Activity (AID 2282999); settings: BioMAP 3C HUVEC, VCAM1 ELISA, cytokine-stimulated; actives raise or lower the signal
# Summary of the method: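 Human umbilical vein endothelial cells (3C system), biomarker read by ELISA 24 h after dosing; bidirectional fit against DMSO baseline. Cytotoxicity tracked by SRB total-protein staining in parallel cultures at biomarker time.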
# [16] = BSK_4H_Eotaxin3: BioMAP Diversity Plus: 4H Assay for Eotaxin 3 Biomarker Activity (AID 2283000); settings: primary human endothelial cells (HUVEC); actives raise or lower the signal;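 as to outcome: CCL26 protein level quantified by ELISA in parallel with SRB cytotoxicity check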
# Summary of the method: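 ELISA quantitation of CCL26 (Eotaxin-3) protein from chemically dosed human vascular endothelial cells at 24 h; increases and decreases both scored relative to DMSO-treated baseline.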
# [17] = ATG_M_06_TRANS: Attagene TRANS-FACTORIAL HepG2 Assay for M06 Transcription Factor (Internal Marker) (AID 2282983; active = hit-call score of the fitted dose curve at least 0.9, where 1 is the maximum;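 also: reporter transcript level by RT-PCR then capillary electrophoresis fluorescence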); settings: HepG2 Attagene TRANS M06 internal marker reporter
# Summary of the method: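 Internal-marker background readout from a multiplexed TRANS reporter system in HepG2; 24 h dosing; mRNA induction quantified by RT-PCR plus capillary electrophoresis fluorescence; DMSO as negative control and baseline.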
# [18] = molecular target: Hepatocyte nuclear factor 4-alpha (Homo sapiens) (UniProt P41235); test: ATG_HNF4a_TRANS: Attagene TRANS-FACTORIAL HepG2 Assay for human Hepatocyte Nuclear Factor 4 alpha (HNF4a) (AID 2282982; active = hit-call score of the fitted dose curve at least 0.9, where 1 is the maximum); settings: HepG2 HNF4a transactivation reporter, mRNA readout
# Summary of the method: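 HepG2 cells transiently transfected with HNF4a-Gal4 chimera and GAL4-UAS reporter units, dosed for 24 h. Reporter mRNA measured by RT-PCR, fluorescent primer extension and capillary electrophoresis; gain-of-signal fitted relative to DMSO.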
# [19] = molecular target: Transcriptional activator Myb (Homo sapiens) (UniProt P10242); test: ATG_Myb_CIS: Attagene CIS-FACTORIAL HepG2 Assay for human Myeloblastosis (Myb) Proto-Oncogene Transcription Factor (AID 2282986); settings: HepG2 Attagene CIS-FACTORIAL Myb reporter transcription; actives raise or lower the signal
# Summary of the method: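 Using HepG2 liver cells bearing transiently transfected cis-promoter reporter constructs, the assay measures induction or loss of reporter mRNA after 24 hours of dosing. Detection used fluorescently labeled RT-PCR products separated by capillary electrophoresis.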
# Myc proto-oncogene protein (Homo sapiens), sequence (P01106 whole entry, looked up, the tested form may be a part): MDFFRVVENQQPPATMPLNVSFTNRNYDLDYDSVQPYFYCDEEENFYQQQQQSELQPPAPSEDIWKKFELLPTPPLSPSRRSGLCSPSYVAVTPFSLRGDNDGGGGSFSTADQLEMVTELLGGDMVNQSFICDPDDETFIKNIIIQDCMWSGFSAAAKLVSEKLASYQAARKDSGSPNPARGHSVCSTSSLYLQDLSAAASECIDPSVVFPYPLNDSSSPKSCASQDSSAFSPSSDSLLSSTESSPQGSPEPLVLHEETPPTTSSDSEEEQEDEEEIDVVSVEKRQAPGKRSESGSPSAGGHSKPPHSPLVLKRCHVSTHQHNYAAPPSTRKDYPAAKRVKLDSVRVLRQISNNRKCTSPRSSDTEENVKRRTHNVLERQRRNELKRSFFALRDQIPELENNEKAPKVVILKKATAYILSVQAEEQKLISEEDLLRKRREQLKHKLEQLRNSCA
# Cellular tumor antigen p53 (Homo sapiens), sequence (P04637 whole entry, looked up): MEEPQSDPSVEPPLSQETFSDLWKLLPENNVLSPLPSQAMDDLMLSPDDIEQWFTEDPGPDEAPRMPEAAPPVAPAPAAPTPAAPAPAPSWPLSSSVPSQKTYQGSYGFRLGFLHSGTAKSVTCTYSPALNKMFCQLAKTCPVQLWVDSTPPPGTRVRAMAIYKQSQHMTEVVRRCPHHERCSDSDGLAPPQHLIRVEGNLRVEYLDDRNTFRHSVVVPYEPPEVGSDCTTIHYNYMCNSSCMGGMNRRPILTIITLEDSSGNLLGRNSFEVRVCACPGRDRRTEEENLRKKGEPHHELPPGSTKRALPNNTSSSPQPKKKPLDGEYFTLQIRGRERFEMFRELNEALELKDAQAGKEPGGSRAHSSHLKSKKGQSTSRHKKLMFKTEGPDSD
# Bile acid receptor (Homo sapiens), sequence (Q96RI1 whole entry, looked up, the tested form may be a part): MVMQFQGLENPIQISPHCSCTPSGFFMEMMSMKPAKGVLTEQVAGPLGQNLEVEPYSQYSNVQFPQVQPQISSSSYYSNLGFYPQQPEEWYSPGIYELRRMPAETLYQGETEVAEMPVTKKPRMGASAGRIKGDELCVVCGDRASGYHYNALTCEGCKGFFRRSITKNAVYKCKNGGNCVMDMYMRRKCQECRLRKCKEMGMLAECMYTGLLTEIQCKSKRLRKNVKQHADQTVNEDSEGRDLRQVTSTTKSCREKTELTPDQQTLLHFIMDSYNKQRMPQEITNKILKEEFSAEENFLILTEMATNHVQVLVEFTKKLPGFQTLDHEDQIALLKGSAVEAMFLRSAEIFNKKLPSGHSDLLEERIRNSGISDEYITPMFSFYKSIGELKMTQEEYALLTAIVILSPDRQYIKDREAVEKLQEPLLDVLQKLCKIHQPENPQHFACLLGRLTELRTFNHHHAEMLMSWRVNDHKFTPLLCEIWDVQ
# Hepatocyte nuclear factor 4-alpha (Homo sapiens), sequence (P41235 whole entry, looked up, the tested form may be a part): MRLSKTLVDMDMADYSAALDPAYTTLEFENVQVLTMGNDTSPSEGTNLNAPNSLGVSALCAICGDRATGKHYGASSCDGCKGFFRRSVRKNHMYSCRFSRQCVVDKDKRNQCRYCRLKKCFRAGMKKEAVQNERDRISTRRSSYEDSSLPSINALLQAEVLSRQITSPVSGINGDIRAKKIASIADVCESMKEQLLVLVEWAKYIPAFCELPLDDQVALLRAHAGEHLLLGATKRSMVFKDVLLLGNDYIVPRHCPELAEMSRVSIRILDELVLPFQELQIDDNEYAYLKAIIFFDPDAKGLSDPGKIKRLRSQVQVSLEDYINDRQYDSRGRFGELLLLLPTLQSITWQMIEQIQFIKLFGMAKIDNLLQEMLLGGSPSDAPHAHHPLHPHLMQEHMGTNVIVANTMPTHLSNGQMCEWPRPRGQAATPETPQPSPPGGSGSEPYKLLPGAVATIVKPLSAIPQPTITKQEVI
# Glucocorticoid receptor (Homo sapiens), sequence (P04150 whole entry, looked up, the tested form may be a part): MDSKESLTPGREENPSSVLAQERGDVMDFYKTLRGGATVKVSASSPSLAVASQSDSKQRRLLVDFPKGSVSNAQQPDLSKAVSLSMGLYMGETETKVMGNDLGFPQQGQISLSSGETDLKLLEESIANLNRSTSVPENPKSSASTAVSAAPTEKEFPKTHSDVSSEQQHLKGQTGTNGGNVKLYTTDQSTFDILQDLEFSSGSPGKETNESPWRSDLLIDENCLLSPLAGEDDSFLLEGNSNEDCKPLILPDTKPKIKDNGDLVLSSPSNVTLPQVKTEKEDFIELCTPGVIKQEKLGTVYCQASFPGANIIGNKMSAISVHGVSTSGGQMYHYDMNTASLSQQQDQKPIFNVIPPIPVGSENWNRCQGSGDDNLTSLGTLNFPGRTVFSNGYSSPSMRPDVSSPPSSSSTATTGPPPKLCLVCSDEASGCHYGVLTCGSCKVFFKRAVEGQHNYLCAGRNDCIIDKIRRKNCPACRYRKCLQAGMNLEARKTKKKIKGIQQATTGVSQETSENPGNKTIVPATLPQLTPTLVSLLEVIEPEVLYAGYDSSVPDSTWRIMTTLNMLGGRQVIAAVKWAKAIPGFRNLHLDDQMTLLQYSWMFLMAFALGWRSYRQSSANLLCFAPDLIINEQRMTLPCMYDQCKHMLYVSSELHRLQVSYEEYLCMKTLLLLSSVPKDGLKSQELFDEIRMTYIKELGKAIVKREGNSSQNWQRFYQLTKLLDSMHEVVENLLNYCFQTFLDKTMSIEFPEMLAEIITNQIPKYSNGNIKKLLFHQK
# Transcriptional activator Myb (Homo sapiens), sequence (P10242 whole entry, looked up): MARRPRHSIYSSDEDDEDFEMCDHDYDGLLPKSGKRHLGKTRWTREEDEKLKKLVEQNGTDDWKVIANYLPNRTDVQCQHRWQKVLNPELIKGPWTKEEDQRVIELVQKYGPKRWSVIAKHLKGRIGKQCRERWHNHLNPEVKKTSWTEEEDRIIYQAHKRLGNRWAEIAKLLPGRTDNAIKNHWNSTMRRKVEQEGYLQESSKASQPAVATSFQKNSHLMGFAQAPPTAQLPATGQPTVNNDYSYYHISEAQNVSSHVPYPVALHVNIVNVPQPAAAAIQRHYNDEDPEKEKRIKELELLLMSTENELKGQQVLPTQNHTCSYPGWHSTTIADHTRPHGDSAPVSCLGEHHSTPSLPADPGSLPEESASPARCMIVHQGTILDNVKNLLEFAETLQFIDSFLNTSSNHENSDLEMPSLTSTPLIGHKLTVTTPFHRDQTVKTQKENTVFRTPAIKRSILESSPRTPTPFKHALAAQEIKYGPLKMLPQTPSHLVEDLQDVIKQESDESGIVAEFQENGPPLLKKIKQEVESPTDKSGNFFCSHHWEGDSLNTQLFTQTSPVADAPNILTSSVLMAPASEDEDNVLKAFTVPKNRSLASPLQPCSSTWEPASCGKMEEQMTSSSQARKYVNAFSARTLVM
# Nuclear receptor subfamily 4 group A member 2 (Homo sapiens), sequence (P43354 whole entry, looked up, the tested form may be a part): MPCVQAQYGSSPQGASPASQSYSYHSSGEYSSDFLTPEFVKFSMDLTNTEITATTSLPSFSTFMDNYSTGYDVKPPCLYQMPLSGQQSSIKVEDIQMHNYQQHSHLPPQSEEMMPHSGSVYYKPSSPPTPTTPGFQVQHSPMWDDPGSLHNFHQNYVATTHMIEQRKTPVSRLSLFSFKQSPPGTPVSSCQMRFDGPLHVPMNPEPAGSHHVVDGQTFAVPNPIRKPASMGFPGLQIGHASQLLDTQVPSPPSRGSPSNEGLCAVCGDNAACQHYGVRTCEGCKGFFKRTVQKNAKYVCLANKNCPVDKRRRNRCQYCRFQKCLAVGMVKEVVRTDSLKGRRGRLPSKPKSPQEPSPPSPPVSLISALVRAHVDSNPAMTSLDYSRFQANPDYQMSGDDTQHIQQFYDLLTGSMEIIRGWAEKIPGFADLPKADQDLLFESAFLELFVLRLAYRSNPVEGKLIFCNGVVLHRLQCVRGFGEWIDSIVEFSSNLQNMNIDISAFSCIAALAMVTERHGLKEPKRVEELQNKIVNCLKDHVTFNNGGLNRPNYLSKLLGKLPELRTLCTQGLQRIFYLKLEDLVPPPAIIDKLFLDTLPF
# Nuclear respiratory factor 1 (Homo sapiens), sequence (Q16656 whole entry, looked up): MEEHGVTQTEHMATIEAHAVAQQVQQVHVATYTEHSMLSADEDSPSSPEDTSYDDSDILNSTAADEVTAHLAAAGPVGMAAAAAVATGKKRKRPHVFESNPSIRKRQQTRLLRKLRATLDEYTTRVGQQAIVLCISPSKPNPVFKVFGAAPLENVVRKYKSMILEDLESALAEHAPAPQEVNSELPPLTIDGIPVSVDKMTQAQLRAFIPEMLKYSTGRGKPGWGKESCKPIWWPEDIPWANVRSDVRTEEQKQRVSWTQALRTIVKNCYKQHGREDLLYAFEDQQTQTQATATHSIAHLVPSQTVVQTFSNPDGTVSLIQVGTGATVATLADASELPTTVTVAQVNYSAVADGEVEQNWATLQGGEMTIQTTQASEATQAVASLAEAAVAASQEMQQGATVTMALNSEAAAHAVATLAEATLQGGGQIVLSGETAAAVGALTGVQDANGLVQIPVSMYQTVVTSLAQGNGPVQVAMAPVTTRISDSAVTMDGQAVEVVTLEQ
# Oxysterols receptor LXR-alpha (Homo sapiens), sequence (Q13133 whole entry, looked up, the tested form may be a part): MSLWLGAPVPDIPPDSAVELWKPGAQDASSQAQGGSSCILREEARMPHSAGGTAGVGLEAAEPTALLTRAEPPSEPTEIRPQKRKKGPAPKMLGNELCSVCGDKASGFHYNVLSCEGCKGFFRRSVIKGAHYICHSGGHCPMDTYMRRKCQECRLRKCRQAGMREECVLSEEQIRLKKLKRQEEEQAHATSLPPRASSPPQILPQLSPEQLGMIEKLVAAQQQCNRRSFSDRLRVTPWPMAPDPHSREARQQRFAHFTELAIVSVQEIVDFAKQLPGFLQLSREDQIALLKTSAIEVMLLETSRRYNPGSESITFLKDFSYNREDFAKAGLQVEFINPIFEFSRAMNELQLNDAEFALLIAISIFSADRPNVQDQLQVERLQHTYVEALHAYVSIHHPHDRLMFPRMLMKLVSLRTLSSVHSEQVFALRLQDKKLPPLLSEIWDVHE
compound,measurement,setting,value
FC(F)=C(F)C(F)(F)C(F)(F)C(F)(F)C(F)(F)C(F)(F)C(F)(F)F,outcome,[1],inactive
same,outcome,[2],inactive
same,outcome,[3],inactive
same,outcome,[4],inactive
same,outcome,[5],inactive
same,outcome,[6],inactive
same,outcome,[7],inactive
same,outcome,[8],inactive
same,outcome,[9],inactive
same,AC50,[10],86.6 µM (active)
same,outcome,[10],inactive
same,AC50,[11],267 µM (active)
same,outcome,[11],inactive
same,outcome,[12],inactive
same,outcome,[13],inactive
same,outcome,[14],inactive
same,outcome,[15],inactive
same,outcome,[16],inactive
CC(C)c1nnc2ccc(-c3ocnc3-c3cc(F)ccc3F)cn12,outcome,[1],inactive
same,outcome,[2],inactive
same,outcome,[17],inactive
same,outcome,[8],inactive
same,AC50,[11],130 µM (active)
same,outcome,[12],inactive
same,AC50,[13],743 nM (active)
same,outcome,[14],inactive
same,outcome,[15],inactive
same,outcome,[16],inactive
O=C(O)[C@H](O)[C@@H](O)C(=O)O,outcome,[1],inactive
same,outcome,[2],inactive
same,outcome,[3],inactive
same,outcome,[17],inactive
same,outcome,[6],inactive
same,outcome,[7],inactive
same,outcome,[8],inactive
same,outcome,[10],inactive
same,outcome,[13],inactive
same,outcome,[14],inactive
same,outcome,[15],inactive
same,outcome,[16],inactive
NC(=O)N(O)[C@@H]1COc2cc(OCc3ccccc3)ccc21,outcome,[1],inactive
same,outcome,[2],inactive
same,outcome,[3],inactive
same,outcome,[18],inactive
same,outcome,[17],inactive
same,outcome,[4],inactive
same,outcome,[19],inactive
same,outcome,[6],inactive
same,outcome,[7],inactive
same,outcome,[8],inactive
same,outcome,[9],inactive
same,outcome,[10],inactive
same,outcome,[13],inactive
same,outcome,[14],inactive
same,outcome,[15],inactive
same,outcome,[16],inactive
COc1cc2c(c(OC)c1OC)-c1ccc(OC)c(=O)cc1[C@@H](NC(C)=O)CC2,outcome,[1],inactive
same,outcome,[2],inactive
same,outcome,[3],inactive
same,outcome,[17],inactive
same,outcome,[19],inactive
same,AC50,[6],257 nM (active)
same,outcome,[8],inactive
same,outcome,[10],inactive
same,outcome,[13],inactive
same,AC50,[14],149 nM (active)
same,AC50,[15],404 nM (active)
same,AC50,[16],148 nM (active)
O=S(=O)(O)c1ccc(N=Nc2c(O)ccc3cc(S(=O)(=O)O)ccc23)cc1,outcome,[1],inactive
same,outcome,[3],inactive
same,outcome,[18],inactive
same,outcome,[17],inactive
same,outcome,[4],inactive
same,outcome,[5],inactive
same,outcome,[6],inactive
same,outcome,[7],inactive
same,outcome,[8],inactive
same,outcome,[9],inactive
same,outcome,[10],inactive
same,outcome,[11],inactive
same,outcome,[13],inactive
same,outcome,[14],inactive
same,outcome,[15],inactive
same,outcome,[16],inactive
O=C(Cl)C(F)(F)C(F)(F)C(F)(F)C(=O)Cl,outcome,[1],inactive
same,outcome,[2],inactive
same,outcome,[3],inactive
same,outcome,[18],inactive
same,outcome,[17],inactive
same,outcome,[4],inactive
same,outcome,[19],inactive
same,outcome,[6],inactive
same,outcome,[7],inactive
same,outcome,[8],inactive
same,outcome,[10],inactive
same,outcome,[12],inactive
same,outcome,[13],inactive
same,outcome,[14],inactive
same,outcome,[15],inactive
same,outcome,[16],inactive
CCCCCCCC1CCC(=O)O1 (centres undefined),outcome,[1],inactive
same,outcome,[2],inactive
same,outcome,[4],inactive
same,outcome,[8],inactive
same,outcome,[12],inactive
same,outcome,[13],inactive
same,outcome,[14],inactive
same,outcome,[15],inactive
same,outcome,[16],inactive
